# Source: PubChem BioAssay AID540308 (The Scripps Research Institute Molecular Screening Center, 2011)
# The whole screen tested about 360,000 compounds, of which about 3,500 (0.97%) were called active. This excerpt belongs to a sample that is enriched for actives. Unmarked numbers belong to inactive results.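 The calls were made as follows: active = activation above a per-plate cutoff, the mean activation of sample wells on that plate plus 3 SD (cut at about 8% in these data); inactive = the rest.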
# Target: Melanocortin receptor 4 (Homo sapiens) (UniProt P32245)
# Test: activators of MC4R beta-arrestin recruitment – cell-based, luminescence, agonist arm of biased-ligand search, primary screen (AID 540308)
# Settings: U2OS MC4R beta-arrestin complementation, at 8.9 µM, hits give high values, percent of melanotan II response, DMSO zero
# Chain of Melanocortin receptor 4 (Homo sapiens) (P32245 whole entry, looked up): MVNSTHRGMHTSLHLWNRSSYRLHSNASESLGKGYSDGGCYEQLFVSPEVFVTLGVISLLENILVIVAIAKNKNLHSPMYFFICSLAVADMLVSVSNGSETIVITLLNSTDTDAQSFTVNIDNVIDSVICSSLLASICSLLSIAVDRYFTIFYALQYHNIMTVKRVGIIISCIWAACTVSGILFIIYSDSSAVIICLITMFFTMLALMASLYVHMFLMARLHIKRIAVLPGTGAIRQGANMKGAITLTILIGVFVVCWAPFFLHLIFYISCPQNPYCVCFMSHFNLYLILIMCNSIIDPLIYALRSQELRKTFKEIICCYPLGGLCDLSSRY
row,SMILES,activation
1,Cc1ccsc1/C=N/Nc1ccc(Cl)nn1,12.3% (active)
2,COC(=O)c1nc2n(n1)C(c1ccc([N+](=O)[O-])cc1)C(C(=O)Nc1ccc(Cl)cc1)=C(C)N2 (stereo not given),9.62% (active)
3,CCOC(=O)C1CCCN(C(=O)c2cc(-c3cccs3)oc2C)CC1 (stereo not given),1.53%
4,O=C(c1cc(-c2ccc(O)cc2)on1)N1CCOCC1,-1.26%
5,O=C(Nc1ccc(Cl)cc1)c1csc([C@H]2C[C@H](O)[C@@H](CO)O2)n1,-0.15%
6,CC[C@]1(C(=O)OC)[C@H]2C(=O)N(Cc3ccccc3)C(=O)[C@H]2[C@H]2CN=C(SCc3ccccc3)N21,-0.47%
7,CCCNC(=O)C1(C)CCN1C(=O)C1(c2ccccc2)CC1 (stereo not given),1.14%
8,CCOC(=O)c1ccc(-c2ccc3ncnc(N(C)Cc4sccc4C)c3c2)o1,1.6%
9,O=C(Nc1ccon1)c1nc[nH]c1C(=O)NCc1ccccc1,-0.8%
10,Cc1ccccc1-c1nc(NC(C)C)nc2cc(-c3ccccc3)sc12,-0.61%
11,CC(=O)N(CN1C(=O)C2CC=CCC2C1=O)c1cccc(Cl)c1 (stereo not given),-0.75%
12,Cc1ccc(S(=O)(=O)NCCC(=O)Nc2ccc(C)c(Cl)c2)cc1C,10.6% (active)
13,CCc1nc2ccc(C(=O)N3CCC(O)(Cc4ccccc4)CC3)cn2c1N(C)C(=O)Cc1ccccc1,-0.81%
14,Cc1ccc(NC(=O)COc2ccc(/C=C3/NC(=O)NC3=O)cc2)cc1,-1.81%
15,COc1cc(/C=C/C(=O)OCC(=O)c2ccccc2)cc(OC)c1OC,-2.53%
16,COc1ccc(OCC(=O)Nc2ccc(N3CCC(C)CC3)cc2)cc1,10.2% (active)
17,O=C(COc1ccc(S(=O)(=O)N2CCCC2)cc1[N+](=O)[O-])N1CCCCC1,-1.25%
18,Cn1cccc1C(=O)NNC(=O)COc1ccc(Br)cc1,-1.12%
19,COc1ccc(C(=O)OCC(=O)NCCCc2ccccc2)cc1OC,1.24%
20,Clc1ccc(Nc2ncnc3c2nnn3Cc2ccccc2)cc1,19.9% (active)

row,SMILES,activation
1,Cc1ccc(NS(=O)(=O)c2cc3c(cc2Br)NC(=O)CO3)cc1C,1.67%
2,O=C(NCc1cccc(C(F)(F)F)c1)c1ccc2sc(COCCO)nc2c1,-1.45%
3,Cc1nc2c(OCc3ccc(Cl)cc3)cccn2c1N(C)Cc1cccs1,-2.75%
4,COc1ccc2ccccc2c1CNc1nnnn1C,-2.85%
5,COc1cc(/C=C(\C#N)C(=O)Nc2ccc3ccccc3c2)c([N+](=O)[O-])cc1OC,20.1% (active)
6,Cc1cccc(-c2cnc(C(O)c3cc(C)cc(C)c3)[nH]2)c1 (stereo not given),-1.6%
7,O=C(OC12CC3CC(CC(C3)C1)C2)c1ccc(NCc2cc(O)ccc2O)cc1,18.7% (active)
8,COc1cccc(CNc2nc(NCc3cccs3)nc3ccsc23)c1,-1.2%
9,COc1ccc(CC(=O)Nc2cc(S(=O)(=O)N3CCCCC3)ccc2N2CCN(C)CC2)cc1,-2.51%
10,Cc1ccccc1NC(=O)c1ccc(COc2ccc3c(C)cc(=O)oc3c2)cc1,19.5% (active)
11,COC(=O)c1cc(C(=O)N(Cc2ccccc2)c2ccccn2)cc([N+](=O)[O-])c1,2.05%
12,O=C(NCc1ccc(F)cc1)c1cc(C2CCCCN2C(=O)C2CCCCC2)on1 (stereo not given),-0.53%
13,CCN(CC(=O)Nc1ccccc1C(=O)NC1CC1)Cc1cccs1,-0.58%
14,COc1ccc(Cc2nnc(NC(=O)c3ccc(OC)cc3OC)s2)cc1,16.6% (active)
15,O=C(COC(=O)c1ccccc1)Nc1ccccc1Sc1ccccc1,-0.01%
16,CC(=O)c1ccc(Nc2nc(C(N)c3ccccc3)cs2)cc1 (stereo not given),1.43%
17,CCCc1c(C)nc2c(Br)cccc2c1Cl,0.46%
18,Fc1ccccc1COc1ccccc1CNCc1ccncc1,-1.5%
19,C[C@H](NC(=O)[C@@H]1Cc2ccccc2CN1C(=O)OC(C)(C)C)C(=O)NC1CCCC1,-3.11%
20,COc1ccc(S(=O)(=O)N2CCCCC2c2cc(C(=O)NCc3ccc(F)cc3)no2)cc1 (stereo not given),-0.38%

row,SMILES,activation
1,COc1cccc2sc(N(CCCN(C)C)C(=O)C(c3ccccc3)c3ccccc3)nc12,11.3% (active)
2,CC(=O)c1ccc(Nc2nc(C(N)c3ccccc3Cl)cs2)cc1 (stereo not given),-0.98%
3,COc1ccc(-c2coc3c(C(=O)NC(C)C)cccc23)c(C)c1,0.44%
4,Cc1cc(C(=O)N2CCCC2(C)C(=O)O)c(C)o1 (stereo not given),-0.89%
5,Nc1cccc(-c2cncc(N3CCN(Cc4ccccn4)CC3)n2)c1,-0.96%
6,Cc1ccc(C)c(C(O)c2ncc(-c3cccc4ccccc34)[nH]2)c1 (stereo not given),-2.84%
7,CC1(Oc2ccccc2-c2ccno2)CCN(Cc2ccc(-c3ccccc3)o2)C1 (stereo not given),-0.57%
8,O=C(COc1ccc(/C=N/NC(=O)c2ccc(O)cc2)cc1)Nc1ccc([N+](=O)[O-])cc1,2.23%
9,Cc1cc(=O)n2nc(N3CCCC(C(=O)NCc4ccc(Cl)cc4)C3)sc2n1 (stereo not given),-1.57%
10,COc1ccc(Nc2ncnc3sc(-c4ccccc4)cc23)c(OC)c1,10.6% (active)
11,COc1ccc(S(=O)(=O)NC(=O)C2(C)CCN2C(=O)COc2ccc(Cl)cc2)cc1 (stereo not given),-1.47%
12,Cc1nc2c(OCc3ccc(Cl)cc3Cl)cccn2c1N(C)CC1CC1,-3.94%
13,Cc1ccc(-c2cnc(C(O)c3cccc(C)c3C)[nH]2)cc1 (stereo not given),-0.77%
14,CCc1ccc(CNC(=O)C2CCN(c3nnc(C)c4c(C)n(-c5ccc(C)cc5)nc34)CC2)cc1,26.2% (active)
15,COc1ccc(-c2sc3ccc(OC)cc3c2C#Cc2ccccn2)cc1,-2.74%
16,OC(c1ccccc1)c1nc(/C=C/c2ccc(C(F)(F)F)cc2)cs1 (stereo not given),1.43%
17,COc1cccc(CNC(=O)c2nnn(CC(=O)Nc3cc(C)ccc3C)c2N)c1,3.53%
18,OC[C@@H]1CN(C2CCCC2)C[C@H](n2cnc3c(NC4CCC4)ncnc32)O1,-0.37%
19,CCn1c(CNC(=O)c2ccco2)nnc1SCC(=O)Nc1cccc(F)c1,2.05%
20,COc1cccc(-c2cc(NC(C)=O)c3ncc(-c4cccc(C(C)=O)c4)n3c2)c1,3%
